# About 410 targets per protein were measured; listed, in parts, are those with the strongest signals and a random draw of the rest.
# B1: Cohesin-marm-DC-ASGPR (protein)
# chain: LDITSHHHHHHDDLDAVRIKVDTVNAKPGDTVRIPVRFSGIPSKGIANCDFVYSYDPNVLEIIEIEPGDIIVDPNPDKSFDTAVYPDRKIIVFLFAEDSGTGAYAITKDGVFATIVAKVKEGAPNGLSVIKFVEVGGFANNDLVEQKTQFFDGGVNVGDTTEPATPTTPVTTPTTTDDLDAASSKFQRDLVTLRTDFSNFTSNTLAEIQALTSQGSSLQETIASLKAEVEGHKQELQAGASELQEHNKQKAHLGRCPHTCVCPSSFVCVPVHSEILLRVQQLVQDLNKLSCQVAILKNNATTERTCCPINWVEHQGSCYWFSRSGKTWPEAERYCQLENTHLVVINSREEQNFVQAHLGSAYTWMGLSDPEGVWKWVDGTDYSSGFQNWKPGQPDDWQGHGLGGGEDCAHFHPDGRWNDDVCQRSYHWVCEAGLTQASQDSHAS
# Experiments:
# Assay in all cases: glycan array binding signal (z-score within array); higher = stronger binding
# Conditions in all cases: glycan notation: IUPAC condensed, linker removed
# [1] = target: Fuc(a1-2)Gal(b1-4)GlcNAc(b1-2)[Fuc(a1-2)Gal(b1-4)GlcNAc(b1-4)]Man(a1-3)[Fuc(a1-2)Gal(b1-4)GlcNAc(b1-2)Man(a1-6)]Man(b1-4)GlcNAc(b1-4)GlcNAc
# Summary of the method: (§1)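 Glycan array data were curated from 3228 arrays in the Consortium for Functional Glycomics database and kept only where the protein sequence was available. Glycan names were converted to IUPAC-condensed notation, and columns mapping to the same glycan were averaged. The binding signal is a within-array Z-score, averaged across arrays of the same protein sequence at different concentrations or buffers and across linkers. Negative Z-scores can be read as non-binding.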
# [2] = target: Fuc(a1-2)Gal(b1-4)GlcNAc(b1-3)[Fuc(a1-2)Gal(b1-4)GlcNAc(b1-6)]GalNAc
# Summary of the method: as §1
# [3] = target: Fuc(a1-2)Gal(b1-4)GlcNAc(b1-6)GalNAc
# Summary of the method: as §1
# [4] = target: Fuc(a1-2)[Gal(a1-3)]Gal(b1-3)GlcNAc(b1-6)GalNAc
# Summary of the method: as §1
# [5] = target: Fuc(a1-2)[Gal(a1-3)]Gal(b1-4)GlcNAc
# Summary of the method: as §1
# [6] = target: Fuc(a1-2)[Gal(a1-3)]Gal(b1-4)GlcNAc(b1-2)Man
# Summary of the method: as §1
# [7] = target: Fuc(a1-2)[Gal(a1-3)]Gal(b1-4)GlcNAc(b1-3)[Fuc(a1-2)[Gal(a1-3)]Gal(b1-4)GlcNAc(b1-6)]GalNAc
# Summary of the method: as §1
# [8] = target: Fuc(a1-2)[GalNAc(a1-3)]Gal(b1-4)GlcNAc(b1-6)GalNAc
# Summary of the method: as §1
# [9] = target: Fuc(a1-2)[GalNAc(a1-4)]Gal(b1-4)GlcNAc
# Summary of the method: as §1
# [10] = target: Gal(a1-4)Gal(b1-4)GlcNAc(b1-2)Man(a1-3)[Gal(a1-4)Gal(b1-4)GlcNAc(b1-2)Man(a1-6)]Man(b1-4)GlcNAc(b1-4)GlcNAc
# Summary of the method: as §1
# Gal(b1-3)Gal = target: Gal(b1-3)Gal
# Summary of the method: as §1
# [11] = target: Gal(b1-3)GlcNAc(b1-6)[Gal(b1-3)]GalNAc
# Summary of the method: as §1
# [12] = target: Gal(b1-3)[Fuc(a1-4)]GlcNAc(b1-2)Man(a1-3)[Gal(b1-3)[Fuc(a1-4)]GlcNAc(b1-2)Man(a1-6)]Man(b1-4)GlcNAc(b1-4)[Fuc(a1-6)]GlcNAc
# Summary of the method: as §1
# [13] = target: Gal(b1-4)GlcNAc(b1-2)Man(a1-3)[Gal(b1-4)GlcNAc(b1-2)Man(a1-6)]Man(b1-4)GlcNAc(b1-4)GlcNAc
# Summary of the method: as §1
# [14] = target: Gal(b1-4)GlcNAc(b1-2)Man(a1-3)[GlcNAc(b1-4)][Gal(b1-4)GlcNAc(b1-2)Man(a1-6)]Man(b1-4)GlcNAc(b1-4)GlcNAc
# Summary of the method: as §1
# [15] = target: Gal(b1-4)GlcNAc(b1-2)[Gal(b1-4)GlcNAc(b1-4)]Man(a1-3)[GlcNAc(b1-4)][Gal(b1-4)GlcNAc(b1-2)[Gal(b1-4)GlcNAc(b1-6)]Man(a1-6)]Man(b1-4)GlcNAc(b1-4)GlcNAc
# Summary of the method: as §1
# [16] = target: Gal(b1-4)GlcNAc(b1-2)[Gal(b1-4)GlcNAc(b1-6)]Man(a1-6)[GlcNAc(b1-4)][Gal(b1-4)GlcNAc(b1-2)Man(a1-3)]Man(b1-4)GlcNAc(b1-4)GlcNAc
# Summary of the method: as §1
# [17] = target: Gal(b1-4)GlcNAc(b1-3)Gal(b1-4)GlcNAc(b1-3)Gal(b1-4)GlcNAc(b1-2)Man(a1-3)[Gal(b1-4)GlcNAc(b1-3)Gal(b1-4)GlcNAc(b1-3)Gal(b1-4)GlcNAc(b1-2)Man(a1-6)]Man(b1-4)GlcNAc(b1-4)GlcNAc
# Summary of the method: as §1
# [18] = target: Gal(b1-4)GlcNAc(b1-3)Gal(b1-4)GlcNAc(b1-3)Gal(b1-4)GlcNAc(b1-3)Gal(b1-4)GlcNAc(b1-2)[Gal(b1-4)GlcNAc(b1-3)Gal(b1-4)GlcNAc(b1-3)Gal(b1-4)GlcNAc(b1-3)Gal(b1-4)GlcNAc(b1-6)]Man(a1-6)[Gal(b1-4)GlcNAc(b1-3)Gal(b1-4)GlcNAc(b1-3)Gal(b1-4)GlcNAc(b1-3)Gal(b1-4)GlcNAc(b1-2)Man(a1-3)]Man(b1-4)GlcNAc(b1-4)[Fuc(a1-6)]GlcNAc
# Summary of the method: as §1
# [19] = target: Gal(b1-4)GlcNAc(b1-3)Gal(b1-4)GlcNAc(b1-3)Gal(b1-4)GlcNAc(b1-3)Gal(b1-4)GlcNAc(b1-3)Gal(b1-4)GlcNAc(b1-3)Gal(b1-4)GlcNAc(b1-2)Man(a1-3)[Gal(b1-4)GlcNAc(b1-3)Gal(b1-4)GlcNAc(b1-3)Gal(b1-4)GlcNAc(b1-3)Gal(b1-4)GlcNAc(b1-3)Gal(b1-4)GlcNAc(b1-3)Gal(b1-4)GlcNAc(b1-2)Man(a1-6)]Man(b1-4)GlcNAc(b1-4)GlcNAc
# Summary of the method: as §1
# Gal3S(b1-4)Glc6S = target: Gal3S(b1-4)Glc6S
# Summary of the method: as §1
# Gal6S(b1-4)GlcNAc6S = target: Gal6S(b1-4)GlcNAc6S
# Summary of the method: as §1
# GalNAc(a1-3)Gal = target: GalNAc(a1-3)Gal
# Summary of the method: as §1
# GalNAc(a1-3)GalNAc = target: GalNAc(a1-3)GalNAc
# Summary of the method: as §1
# GalNAc(b1-3)GalNAc = target: GalNAc(b1-3)GalNAc
# Summary of the method: as §1
# GalNAc(b1-4)GlcNAc = target: GalNAc(b1-4)GlcNAc
# Summary of the method: as §1
# [20] = target: GalNAc(b1-4)GlcNAc(b1-2)Man
# Summary of the method: as §1
# GalNAc(b1-4)GlcNAc6S = target: GalNAc(b1-4)GlcNAc6S
# Summary of the method: as §1
# GalNAc(b1-6)GalNAc = target: GalNAc(b1-6)GalNAc
# Summary of the method: as §1
# GlcA(b1-3)Gal = target: GlcA(b1-3)Gal
# Summary of the method: as §1
binder,measurement,setting,value
B1,glycan array binding signal (z-score),[1],-0.267
same,glycan array binding signal (z-score),[2],-0.236
same,glycan array binding signal (z-score),[3],4.84
same,glycan array binding signal (z-score),[4],4.11
same,glycan array binding signal (z-score),[5],-0.282
same,glycan array binding signal (z-score),[6],-0.239
same,glycan array binding signal (z-score),[7],-0.22
same,glycan array binding signal (z-score),[8],4.32
same,glycan array binding signal (z-score),[9],4.11
same,glycan array binding signal (z-score),[10],-0.267
same,glycan array binding signal (z-score),Gal(b1-3)Gal,-0.286
same,glycan array binding signal (z-score),[11],-0.272
same,glycan array binding signal (z-score),[12],-0.265
same,glycan array binding signal (z-score),[13],-0.277
same,glycan array binding signal (z-score),[14],-0.308
same,glycan array binding signal (z-score),[15],-0.268
same,glycan array binding signal (z-score),[16],-0.307
same,glycan array binding signal (z-score),[17],-0.177
same,glycan array binding signal (z-score),[18],-0.272
same,glycan array binding signal (z-score),[19],-0.295
same,glycan array binding signal (z-score),Gal3S(b1-4)Glc6S,-0.141
same,glycan array binding signal (z-score),Gal6S(b1-4)GlcNAc6S,-0.295
same,glycan array binding signal (z-score),GalNAc(a1-3)Gal,4.28
same,glycan array binding signal (z-score),GalNAc(a1-3)GalNAc,-0.266
same,glycan array binding signal (z-score),GalNAc(b1-3)GalNAc,-0.307
same,glycan array binding signal (z-score),GalNAc(b1-4)GlcNAc,4.21
same,glycan array binding signal (z-score),[20],4.13
same,glycan array binding signal (z-score),GalNAc(b1-4)GlcNAc6S,4.56
same,glycan array binding signal (z-score),GalNAc(b1-6)GalNAc,-0.303
same,glycan array binding signal (z-score),GlcA(b1-3)Gal,-0.309

# Reference: the supplement of paper PMC8728848
